Inhibition data for 7 molecules are collected here from ChEMBL document CHEMBL1961873, “Compounds: GSK PKIS; Assays: Nanosyn kinase panel” (2012).

SMILES strings stand for the structures.

Test [1] addresses Mitogen-activated protein kinase 3 (Homo sapiens) (UniProt P27361). To be noted: at 1 µM.
In test [2] the target is SRSF protein kinase 3 (Homo sapiens) (UniProt Q9UPE1). The conditions noted are these: at 0.1 µM.
For test [3] the target is unchanged. To be noted: at 1 µM.
The target of test [4] is Mitogen-activated protein kinase 14 (Homo sapiens) (UniProt Q16539). To be noted: at 0.1 µM.
Mitogen-activated protein kinase 14 (Homo sapiens), sequence (Q16539 whole entry): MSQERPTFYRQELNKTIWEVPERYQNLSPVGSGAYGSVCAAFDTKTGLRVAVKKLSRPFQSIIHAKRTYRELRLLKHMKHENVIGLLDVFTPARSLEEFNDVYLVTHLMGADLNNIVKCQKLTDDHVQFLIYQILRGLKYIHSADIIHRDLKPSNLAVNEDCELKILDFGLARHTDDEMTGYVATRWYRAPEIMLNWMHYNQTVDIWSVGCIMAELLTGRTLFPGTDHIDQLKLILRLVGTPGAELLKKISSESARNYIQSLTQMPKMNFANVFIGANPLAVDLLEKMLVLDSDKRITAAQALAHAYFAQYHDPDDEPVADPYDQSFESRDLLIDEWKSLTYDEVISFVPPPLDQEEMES
Test [5] shares this target. To be noted: at 1 µM.
For test [6], the target named is Mitogen-activated protein kinase 11 (Homo sapiens) (UniProt Q15759). The conditions noted are these: at 0.1 µM.
Mitogen-activated protein kinase 11 (Homo sapiens), sequence (Q15759 whole entry): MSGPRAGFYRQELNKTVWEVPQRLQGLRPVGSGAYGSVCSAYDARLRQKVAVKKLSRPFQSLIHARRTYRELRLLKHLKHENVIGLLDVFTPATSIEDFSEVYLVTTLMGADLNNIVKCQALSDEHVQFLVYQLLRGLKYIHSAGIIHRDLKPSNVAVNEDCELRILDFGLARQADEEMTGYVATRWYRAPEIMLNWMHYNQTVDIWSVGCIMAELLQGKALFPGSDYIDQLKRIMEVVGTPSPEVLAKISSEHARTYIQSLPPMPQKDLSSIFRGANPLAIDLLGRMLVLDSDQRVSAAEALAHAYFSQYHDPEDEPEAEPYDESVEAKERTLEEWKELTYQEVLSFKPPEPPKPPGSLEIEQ
The target is the same in test [7]. To be noted: at 1 µM.
The target in test [8] is T1, Mitogen-activated protein kinase 13 (Homo sapiens) (UniProt O15264).
T1 sequence (whole entry): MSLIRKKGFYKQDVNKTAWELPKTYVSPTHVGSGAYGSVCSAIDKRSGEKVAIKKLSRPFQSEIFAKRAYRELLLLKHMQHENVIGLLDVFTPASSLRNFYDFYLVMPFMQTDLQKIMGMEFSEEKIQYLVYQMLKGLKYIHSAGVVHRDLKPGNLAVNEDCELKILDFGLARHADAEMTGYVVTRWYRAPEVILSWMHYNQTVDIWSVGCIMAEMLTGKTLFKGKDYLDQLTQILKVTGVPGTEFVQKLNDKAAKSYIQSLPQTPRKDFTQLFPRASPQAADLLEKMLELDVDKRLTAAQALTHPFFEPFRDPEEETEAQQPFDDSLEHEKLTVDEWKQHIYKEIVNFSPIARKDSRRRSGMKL
The conditions noted are these: at 0.1 µM.

Test [9] deals with T1, Mitogen-activated protein kinase 13 (Homo sapiens). The conditions noted are these: at 1 µM.
For test [10], the target named is T2, Mitogen-activated protein kinase 12 (Homo sapiens) (UniProt P53778).
T2 sequence (whole entry): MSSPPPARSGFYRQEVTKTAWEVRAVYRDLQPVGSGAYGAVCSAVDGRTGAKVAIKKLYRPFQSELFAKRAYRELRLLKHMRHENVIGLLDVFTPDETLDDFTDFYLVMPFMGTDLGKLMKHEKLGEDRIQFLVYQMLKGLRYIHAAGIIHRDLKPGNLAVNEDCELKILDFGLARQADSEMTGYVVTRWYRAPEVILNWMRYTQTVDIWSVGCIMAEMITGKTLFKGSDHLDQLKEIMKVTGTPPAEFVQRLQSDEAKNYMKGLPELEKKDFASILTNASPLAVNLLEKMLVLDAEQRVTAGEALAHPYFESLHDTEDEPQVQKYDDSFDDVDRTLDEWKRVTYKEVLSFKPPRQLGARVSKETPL
The conditions noted are these: at 0.1 µM.

In test [11] the target is T2, Mitogen-activated protein kinase 12 (Homo sapiens). The conditions noted are these: at 1 µM.
The target in test [12] is SRSF protein kinase 1 (Homo sapiens) (UniProt Q96SB4). To be noted: at 0.1 µM.
SRSF protein kinase 1 (Homo sapiens), sequence (Q96SB4 whole entry): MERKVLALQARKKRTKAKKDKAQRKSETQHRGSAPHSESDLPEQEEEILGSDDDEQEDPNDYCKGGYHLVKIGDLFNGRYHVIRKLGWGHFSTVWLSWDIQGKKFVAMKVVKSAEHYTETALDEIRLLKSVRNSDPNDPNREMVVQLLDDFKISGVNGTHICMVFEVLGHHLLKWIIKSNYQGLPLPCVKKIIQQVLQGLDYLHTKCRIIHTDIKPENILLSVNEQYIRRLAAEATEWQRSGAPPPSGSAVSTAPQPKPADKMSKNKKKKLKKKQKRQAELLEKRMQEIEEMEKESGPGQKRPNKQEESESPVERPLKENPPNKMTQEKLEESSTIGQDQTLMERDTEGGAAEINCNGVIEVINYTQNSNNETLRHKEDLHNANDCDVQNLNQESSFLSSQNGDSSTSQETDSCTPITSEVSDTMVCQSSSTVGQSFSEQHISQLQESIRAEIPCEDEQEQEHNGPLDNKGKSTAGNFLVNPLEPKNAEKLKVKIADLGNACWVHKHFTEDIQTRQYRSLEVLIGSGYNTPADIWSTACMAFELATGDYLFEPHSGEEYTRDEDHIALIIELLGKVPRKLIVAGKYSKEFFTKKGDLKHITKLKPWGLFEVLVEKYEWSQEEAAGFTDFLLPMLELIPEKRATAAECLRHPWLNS
The target is the same in test [13]. To be noted: at 1 µM.
The target of test [14] is Phosphatidylinositol 4,5-bisphosphate 3-kinase catalytic subunit alpha isoform (Homo sapiens) (UniProt P42336). The conditions noted are these: at 0.1 µM.
Phosphatidylinositol 4,5-bisphosphate 3-kinase catalytic subunit alpha isoform (Homo sapiens), sequence (P42336 whole entry, canonical isoform): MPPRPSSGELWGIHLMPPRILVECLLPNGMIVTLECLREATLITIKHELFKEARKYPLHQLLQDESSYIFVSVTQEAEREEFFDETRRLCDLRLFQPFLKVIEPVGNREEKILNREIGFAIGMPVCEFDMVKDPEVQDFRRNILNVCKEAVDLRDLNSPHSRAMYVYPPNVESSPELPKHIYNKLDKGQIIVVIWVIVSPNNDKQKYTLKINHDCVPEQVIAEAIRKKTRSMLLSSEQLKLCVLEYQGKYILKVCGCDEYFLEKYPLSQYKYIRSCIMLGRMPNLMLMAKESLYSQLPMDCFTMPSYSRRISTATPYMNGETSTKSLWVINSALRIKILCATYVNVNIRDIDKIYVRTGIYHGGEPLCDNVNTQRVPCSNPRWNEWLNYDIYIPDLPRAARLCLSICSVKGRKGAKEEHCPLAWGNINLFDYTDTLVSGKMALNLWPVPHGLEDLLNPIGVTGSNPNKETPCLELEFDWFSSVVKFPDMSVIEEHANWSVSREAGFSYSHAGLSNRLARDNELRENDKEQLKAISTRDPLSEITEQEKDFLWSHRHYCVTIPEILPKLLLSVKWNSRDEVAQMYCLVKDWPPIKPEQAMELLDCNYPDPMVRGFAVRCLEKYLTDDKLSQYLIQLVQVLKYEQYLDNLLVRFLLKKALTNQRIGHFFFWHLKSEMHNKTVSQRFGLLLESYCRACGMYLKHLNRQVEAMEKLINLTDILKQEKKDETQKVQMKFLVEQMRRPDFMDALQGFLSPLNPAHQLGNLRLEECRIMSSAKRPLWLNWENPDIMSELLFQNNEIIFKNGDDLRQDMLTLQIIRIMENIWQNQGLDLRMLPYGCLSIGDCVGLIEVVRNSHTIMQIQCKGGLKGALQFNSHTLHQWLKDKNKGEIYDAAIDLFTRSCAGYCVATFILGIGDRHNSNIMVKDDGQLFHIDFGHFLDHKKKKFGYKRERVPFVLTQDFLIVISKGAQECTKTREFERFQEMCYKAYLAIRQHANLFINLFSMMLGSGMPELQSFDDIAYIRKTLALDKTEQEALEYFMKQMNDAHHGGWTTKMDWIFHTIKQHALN
Test [15] has the same target. To be noted: at 1 µM.
In test [16] the target is T3, Phosphatidylinositol 4,5-bisphosphate 3-kinase catalytic subunit delta isoform (Homo sapiens) (UniProt O00329).
T3 sequence (whole entry): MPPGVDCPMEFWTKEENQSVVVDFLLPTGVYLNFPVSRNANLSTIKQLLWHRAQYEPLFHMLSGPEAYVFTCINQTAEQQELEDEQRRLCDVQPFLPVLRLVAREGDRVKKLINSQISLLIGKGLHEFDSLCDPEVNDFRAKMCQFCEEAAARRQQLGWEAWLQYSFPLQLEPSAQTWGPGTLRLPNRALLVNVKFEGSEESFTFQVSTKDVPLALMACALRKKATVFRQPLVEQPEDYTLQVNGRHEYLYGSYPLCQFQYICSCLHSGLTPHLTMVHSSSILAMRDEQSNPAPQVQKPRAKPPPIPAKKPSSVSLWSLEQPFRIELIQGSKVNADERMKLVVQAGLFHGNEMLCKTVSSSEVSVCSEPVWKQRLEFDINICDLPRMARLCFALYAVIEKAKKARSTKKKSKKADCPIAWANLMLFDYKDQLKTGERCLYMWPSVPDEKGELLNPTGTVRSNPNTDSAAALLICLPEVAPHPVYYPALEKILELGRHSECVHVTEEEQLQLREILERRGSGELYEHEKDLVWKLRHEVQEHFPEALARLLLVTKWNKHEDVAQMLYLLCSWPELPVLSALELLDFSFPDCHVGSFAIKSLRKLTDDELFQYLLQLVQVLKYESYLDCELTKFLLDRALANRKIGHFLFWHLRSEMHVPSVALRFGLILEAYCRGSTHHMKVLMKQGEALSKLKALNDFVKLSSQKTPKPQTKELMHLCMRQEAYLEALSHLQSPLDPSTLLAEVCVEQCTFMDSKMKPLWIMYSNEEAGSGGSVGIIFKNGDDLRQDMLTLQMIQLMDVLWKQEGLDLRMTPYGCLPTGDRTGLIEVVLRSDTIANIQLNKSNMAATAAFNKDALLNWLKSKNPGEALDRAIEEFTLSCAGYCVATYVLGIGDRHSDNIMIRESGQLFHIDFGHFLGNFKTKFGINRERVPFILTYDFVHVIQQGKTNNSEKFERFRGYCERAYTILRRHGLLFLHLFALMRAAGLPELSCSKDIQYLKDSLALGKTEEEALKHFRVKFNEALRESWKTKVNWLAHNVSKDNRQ
To be noted: at 0.1 µM.

Test [17] has as its target T3, Phosphatidylinositol 4,5-bisphosphate 3-kinase catalytic subunit delta isoform (Homo sapiens). The conditions noted are these: at 1 µM.
Test [18] concerns the target Phosphatidylinositol 4-kinase beta (Homo sapiens) (UniProt Q9UBF8). To be noted: at 0.1 µM.
The target is the same in test [19]. To be noted: at 1 µM.
Test [20] addresses Sphingosine kinase 1 (Homo sapiens) (UniProt Q9NYA1). The conditions noted are these: at 0.1 µM.

Mitogen-activated protein kinase 3 (Homo sapiens), sequence (P27361 whole entry): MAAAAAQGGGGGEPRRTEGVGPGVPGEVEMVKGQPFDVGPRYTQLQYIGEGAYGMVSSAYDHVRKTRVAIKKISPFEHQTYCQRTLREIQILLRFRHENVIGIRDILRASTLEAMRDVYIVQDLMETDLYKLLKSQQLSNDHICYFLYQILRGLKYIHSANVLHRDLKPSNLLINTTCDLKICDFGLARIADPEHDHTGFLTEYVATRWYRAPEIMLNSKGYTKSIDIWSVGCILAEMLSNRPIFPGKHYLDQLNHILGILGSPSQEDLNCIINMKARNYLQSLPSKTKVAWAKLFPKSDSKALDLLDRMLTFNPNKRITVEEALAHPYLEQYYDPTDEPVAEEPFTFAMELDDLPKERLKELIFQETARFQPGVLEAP
Sphingosine kinase 1 (Homo sapiens), sequence (Q9NYA1 whole entry): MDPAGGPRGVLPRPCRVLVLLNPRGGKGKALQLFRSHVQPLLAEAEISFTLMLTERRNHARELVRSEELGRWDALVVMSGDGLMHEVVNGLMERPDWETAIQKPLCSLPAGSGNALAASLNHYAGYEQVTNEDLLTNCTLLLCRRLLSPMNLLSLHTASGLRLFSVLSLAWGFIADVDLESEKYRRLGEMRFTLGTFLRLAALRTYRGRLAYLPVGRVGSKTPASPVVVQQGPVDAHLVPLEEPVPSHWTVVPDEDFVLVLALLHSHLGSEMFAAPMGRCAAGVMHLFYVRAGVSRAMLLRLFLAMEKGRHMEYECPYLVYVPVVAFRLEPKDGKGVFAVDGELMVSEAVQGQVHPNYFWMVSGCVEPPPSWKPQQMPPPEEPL
Phosphatidylinositol 4-kinase beta (Homo sapiens), sequence (Q9UBF8 2-816 limits assumed): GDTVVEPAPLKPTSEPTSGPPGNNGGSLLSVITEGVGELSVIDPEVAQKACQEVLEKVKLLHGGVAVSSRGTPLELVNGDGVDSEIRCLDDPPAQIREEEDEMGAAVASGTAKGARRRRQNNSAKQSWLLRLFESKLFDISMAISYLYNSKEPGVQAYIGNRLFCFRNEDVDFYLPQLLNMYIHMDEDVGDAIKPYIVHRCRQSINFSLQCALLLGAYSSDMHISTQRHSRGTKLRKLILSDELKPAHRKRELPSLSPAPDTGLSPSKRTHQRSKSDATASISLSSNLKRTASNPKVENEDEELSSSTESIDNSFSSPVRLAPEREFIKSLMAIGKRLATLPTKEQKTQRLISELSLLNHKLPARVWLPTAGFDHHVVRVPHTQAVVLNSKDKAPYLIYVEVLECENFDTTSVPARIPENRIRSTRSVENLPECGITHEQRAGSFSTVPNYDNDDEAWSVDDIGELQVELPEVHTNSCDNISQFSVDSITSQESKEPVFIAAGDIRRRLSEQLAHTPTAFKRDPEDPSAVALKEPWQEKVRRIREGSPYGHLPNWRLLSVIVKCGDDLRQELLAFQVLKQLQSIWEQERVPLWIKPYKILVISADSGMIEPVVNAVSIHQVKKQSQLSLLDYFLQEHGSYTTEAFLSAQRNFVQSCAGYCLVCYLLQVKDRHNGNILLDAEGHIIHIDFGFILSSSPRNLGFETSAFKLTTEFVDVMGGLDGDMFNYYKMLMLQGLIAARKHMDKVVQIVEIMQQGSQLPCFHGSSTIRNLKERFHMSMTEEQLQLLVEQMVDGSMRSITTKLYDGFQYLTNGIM
SRSF protein kinase 3 (Homo sapiens), sequence (Q9UPE1 whole entry): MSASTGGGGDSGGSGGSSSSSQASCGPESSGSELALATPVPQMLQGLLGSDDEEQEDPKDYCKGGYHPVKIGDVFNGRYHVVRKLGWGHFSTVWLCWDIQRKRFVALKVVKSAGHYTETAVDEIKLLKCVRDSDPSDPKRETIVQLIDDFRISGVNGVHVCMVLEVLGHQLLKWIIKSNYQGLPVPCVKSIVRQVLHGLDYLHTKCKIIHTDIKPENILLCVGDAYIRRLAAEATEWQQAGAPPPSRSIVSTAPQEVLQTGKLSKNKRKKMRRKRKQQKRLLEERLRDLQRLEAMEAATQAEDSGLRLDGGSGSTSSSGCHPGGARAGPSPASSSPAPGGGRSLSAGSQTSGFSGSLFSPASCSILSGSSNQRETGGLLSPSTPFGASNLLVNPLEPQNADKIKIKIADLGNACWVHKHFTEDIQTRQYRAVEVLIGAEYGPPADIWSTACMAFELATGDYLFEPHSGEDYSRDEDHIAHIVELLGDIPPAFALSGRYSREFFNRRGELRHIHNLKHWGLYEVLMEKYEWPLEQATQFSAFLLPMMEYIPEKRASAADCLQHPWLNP

Usually inhibition stands for the drop in the measured response relative to a control, in per cent. For the molecule `CCn1c(-c2nonc2N)nc2c(C#CC(C)(C)O)ncc(OCC3CCNCC3)c21`, the inhibition in test [1] is 6.52%; in test [2] it was -0.11%; in [3], 3.41%; in test [4], -0.04%; in test [5] it was 5.69%; in test [6], 3.7%. In addition, the inhibition is 4.04% in [7]; 1.99% in [8]; 2.26% in test [9]; 1.19% in test [10]; 1.7% in test [11]; -0.7% in test [12]. The inhibition in [13] was 1.81%; in test [14], 1.65%; in test [15], 19.5%; in test [16], -0.08%; in [17] it was -0.9%; in test [18], 4.18%. For the same molecule, the inhibition in test [19] was -3.56%; in test [20], 0%.
With `COc1cc(C=NNc2ncnc3c2cnn3Cc2ccccc2)ccc1O`, the inhibition in test [1] was -1.19%; in test [2] it was -1.86%; in test [3], -0.84%; in test [4], -2.19%; in [5] it was -2.5%; in test [6], -3.2%. The inhibition in [7] is -2.27%; in test [8] it was -0.79%; in test [9] it was -6.14%; in [10] it was -2.53%; in test [11], -3.29%; in [12], 1.24%. In addition, the inhibition was 0.29% in test [13]; -4.02% in test [14]; -1.81% in test [15]; 3.47% in test [16]; 6.81% in [17]; -1.09% in [18]. Further, the inhibition is 2.84% in test [19] and 3.3% in [20].
`COc1cc2c(cc1Nc1nc(Nc3ccsc3C(N)=O)c3cc[nH]c3n1)N(C(=O)CN(C)C)CCC2`: the inhibition in [1] is 1.75%; in test [2] it was -1.49%; in [3], -0.38%; in test [6] it was 2.67%; in test [7], 6.9%; in [8], 1.18%. Further, the inhibition was 0.18% in [9]; 2.28% in [10]; 3.18% in [11]; -1.65% in test [12]; -0.66% in test [13]; -0.16% in test [14]. Moreover, the inhibition is -1% in [15]; 0.01% in [16]; -0.22% in test [17]; -1.18% in test [18]; -3.17% in test [19]; 1.85% in [20].
With `COc1cccc(-n2ncc3c(N/N=C/c4ccncc4)ncnc32)c1`, the inhibition in test [1] is 7.65%; in test [2], -0.94%; in test [3] it was 1.8%; in [4], 9.43%; in [5], 16.4%; in test [6], 4.02%. Besides, the inhibition in test [7] was 10.8%; in test [8], 7.88%; in test [9], 43.3%; in test [10], 5.45%; in [11], 14.1%; in test [12], -1.14%. The inhibition in [13] is 4.65%; in test [14] it was 3.22%; in test [15] it was 7.14%; in test [16], 2.66%; in test [17], 10%; in test [18] it was -3.14%. Also, the inhibition in [19] was 1.7%; in test [20], -0.71%.
Turning to `NS(=O)(=O)c1ccc(N/C=C2\C(=O)Nc3ccc4ncsc4c32)cc1`, the inhibition in test [1] is 15.3%; in test [2], -1.67%; in test [3], 0.72%; in test [4], 18.6%; in test [5], 23.4%; in test [6] it was 4.61%. Also, the inhibition in test [7] was 15%; in test [8], 4.52%; in test [9], 4.84%; in test [10] it was 2.86%; in [11], 5.04%; in [12] it was -3.49%. Further, the inhibition in [13] is -2.8%; in test [14], 4.87%; in test [15] it was 7.04%; in test [16], 2.72%; in test [17], 12.7%; in test [18], -2.13%. The inhibition is 1.22% in test [19] and 0.04% in test [20].
Take `CCn1c(-c2nonc2N)nc2c(C#CC(C)(C)O)ncc(OC[C@@H]3CCCN3)c21`: the inhibition in test [1] was 2.32%; in test [2], -2.22%; in test [3] it was -4.41%; in test [4], 0.34%; in [5] it was 0.75%; in test [6], 1.96%. The inhibition in test [7] was 1.41%; in test [8] it was 0.68%; in [9], -1.56%; in test [10], 0.36%; in test [11], 0.35%; in test [12] it was -1.57%. The inhibition in test [13] was -2.53%; in test [14], -0.15%; in [15], 0.24%; in test [16] it was 0.06%; in test [17], 0.22%; in [18] it was 0.05%. Also, the inhibition was 1.54% in test [19] and -0.8% in test [20].
`NC(=O)c1sc(-n2cnc3cc(C(F)(F)F)ccc32)cc1OCc1ccccc1Br`: the inhibition is 0.48% in test [1]; -3.47% in [2]; 0.48% in test [3]; 1.34% in [4]; 4.04% in test [5]; 4.23% in [6]. In addition, the inhibition in [7] is 4.66%; in [8], 0.44%; in [9], -0.68%; in test [10] it was 1.27%; in [11], 1.86%; in test [12] it was -1.98%. In addition, the inhibition is -4.1% in [13]; 0.07% in [14]; 0.07% in test [15]; 0.65% in test [16]; 1.77% in [17]; 0.77% in [18]. Besides, the inhibition in test [19] was -3.13%; in test [20], -0.24%.
